PubChem BioAssay (NCATS)
Records with an inconclusive call do not appear. Activity calls are given as the source filed them. Unless noted, calls come from the whole dose curve.

Test system: not listed separately
Experiment: S16 Schwann cell PMP22 intronic element firefly luciferase assay (AID 624032; active = well fitted inhibition curve with a large enough effect; note: nearly all actives have a fitted effect of over 30% in size;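 for activity change, negative = inhibition: plate controls were DMSO for no effect and PTC124 positive control mean for full effect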)
Conditions: S16 rat Schwann cells, PMP22 element FLuc, 24 h; series mostly up to 57.5 µM; activity change, negative = inhibition: at the top concentration
Procedure, shortened: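 Luciferase reporter of PMP22 intronic-element expression in stably transfected S16 rat Schwann cells, read by ONE-Glo luminescence after 24 h compound exposure at 37 C. Activity scaled between DMSO (0%) and positive-control PTC124; concentration-effect curves quality-classified.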
Potency is the fitted concentration of half-maximal effect.

| Compound | activity change, negative = inhibition | Potency |
| --- | --- | --- |
| C1CCc2nnnn2CC1 | 4.35% (inactive) |  |
| C[C@@H](CN(C)C)CN1c2ccccc2Sc2ccccc21 | 0.855% [at 25.7 µM] (inactive) |  |
| COc1c(C)c2c(c(O)c1C/C=C(\C)CCC(=O)O)C(=O)OC2 |  | 0.976 µM (active) |
| Cc1ccc(O)c2ncccc12 | -39.9% (inactive) |  |
| c1ccc(OCc2ccc(CCCN3CCOCC3)cc2)cc1 | 5.62% (inactive) |  |
| CCCCC(CC)CN=C(N)NC(N)=NCCCCCCN=C(N)NC(N)=NCC(CC)CCCC (configuration not stated) |  | 25.6 µM (active) |
| CCN(CC)CCOC(=O)C(c1ccccc1)C1CCCCC1 (configuration not stated) | 26.4% (inactive) |  |
| O=C(CCN1CCC(c2ccccc2)C1)c1ccc2c(c1)OCCO2 (configuration not stated) |  | 25.6 µM (active) |
| CCOC(=O)COc1ccc2c(C)c(CCN(CC)CC)c(=O)oc2c1Cl | -42.3% (inactive) |  |
| CCC(=O)c1c(O)cc(O)cc1O | -3.37% (inactive) |  |
| CC(Cc1cccc(C(F)(F)F)c1)NCCOC(=O)c1ccccc1 (configuration not stated) | 0.315% (inactive) |  |
| O=C1CCC(c2ccc(-n3ccnc3)cc2)=NN1 | -4.61% (inactive) |  |
| CNCCC=C1c2ccccc2CCc2ccccc21 |  | 11.4 µM (active) |
| CC1(C)CCC(NC(=O)[C@@H](N)CCC(=O)O)CC1 | 23.4% (inactive) |  |
| N[C@H](CO)C(=O)O | -3.91% (inactive) |  |
| CN(C)CCCOc1nn(Cc2ccccc2)c2ccccc12 | -3.99% [at 25.7 µM] (inactive) |  |
| Nc1cc(Cl)c(NC2=NCCN2)c(Cl)c1 | 2.32% (inactive) |  |
| NC(CS)C(=O)O (configuration not stated) | 14.3% (inactive) |  |
| Oc1c(I)cc(I)c2cccnc12 |  | 8.09 µM (active) |
| CN=C(NC#N)NCCSCc1csc(N=C(N)N)n1 | 8.52% (inactive) |  |
| NC(=O)C(=O)N/N=C/c1ccc([N+](=O)[O-])o1 |  | 32.2 µM (active) |
| COCc1c(C(C)C)nc(C(C)C)c(/C=C/[C@@H](O)C[C@@H](O)CC(=O)O)c1-c1ccc(F)cc1 |  | 4.55 µM (active) |
| CN1CCN(CCCN2c3ccccc3Sc3ccc(S(=O)(=O)N(C)C)cc32)CC1 | -9.79% [at 25.7 µM] (inactive) |  |

Test system: not listed separately
Experiment: S16 Schwann cell PMP22 intronic element beta-lactamase assay (AID 624044); note: nearly all actives have a fitted effect of over 15% in size;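 for ratio activity, negative = inhibition: 0% = DMSO and -100% = potassium clavulanate positive control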
Conditions: S16 rat Schwann cells, PMP22 element beta-lactamase FRET, 24 h; ratio activity, negative = inhibition: at 38.3 µM (top of the series)
Procedure, shortened: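 Beta-lactamase reporter under a PMP22 intronic regulatory element in stable S16 rat Schwann cells; 24 h compound exposure. 460 nm blue signal normalized between DMSO (0%) and potassium clavulanate, with 535 nm FRET tracking viability; curves classed by r2 and response.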

| Compound | Potency | ratio activity, negative = inhibition |
| --- | --- | --- |
| CCOC(=O)OC(C)OC1=C(C(=O)Nc2ccccn2)N(C)S(=O)(=O)c2ccccc21 (configuration not stated) | 8.91 µM (active) |  |
| C1CCc2nnnn2CC1 |  | 2.32% (inactive) |
| C[C@@H](CN(C)C)CN1c2ccccc2Sc2ccccc21 |  | -0.059% [at 17.1 µM] (inactive) |
| CCCCCCCCCCCCCCNCCO |  | -0.492% (inactive) |
| O=C1[C@H]2CCCC[C@H]2C(=O)N1CCCCN1CCN(c2nsc3ccccc23)CC1 |  | -21.3% (inactive) |
| c1ccc(OCc2ccc(CCCN3CCOCC3)cc2)cc1 |  | -13.6% (inactive) |
| CCCCC(CC)CN=C(N)NC(N)=NCCCCCCN=C(N)NC(N)=NCC(CC)CCCC (configuration not stated) |  | -17.3% (inactive) |
| CCN(CC)CCOC(=O)C(c1ccccc1)C1CCCCC1 (configuration not stated) |  | -17.7% (inactive) |
| CCN(CC)CCOc1ccc(C(O)(Cc2ccc(Cl)cc2)c2ccc(C)cc2)cc1 (configuration not stated) |  | -36.8% (inactive) |
| O=C(CCN1CCC(c2ccccc2)C1)c1ccc2c(c1)OCCO2 (configuration not stated) |  | -1.64% (inactive) |
| N[C@H](Cc1c[nH]c2ccccc12)C(=O)O |  | 1.65% (inactive) |
| COc1cc(NS(C)(=O)=O)ccc1Nc1c2ccccc2nc2ccccc12 | 7.94 µM (active) |  |
| CCOC(=O)COc1ccc2c(C)c(CCN(CC)CC)c(=O)oc2c1Cl |  | 6.82% (inactive) |
| CCC(=O)c1c(O)cc(O)cc1O |  | -0.944% (inactive) |
| CC(Cc1cccc(C(F)(F)F)c1)NCCOC(=O)c1ccccc1 (configuration not stated) |  | 1.27% (inactive) |
| O=C1CCC(c2ccc(-n3ccnc3)cc2)=NN1 |  | 2.15% (inactive) |

| Compound | Potency | ratio activity, negative = inhibition |
| --- | --- | --- |
| CN(C)CC/C=C1\c2ccccc2Sc2ccc(Cl)cc21 |  | -2.59% (inactive) |
| CCCCCCCCCCOCC(O)CN (configuration not stated) |  | -4.5% (inactive) |
| CN(C)CCCOc1nn(Cc2ccccc2)c2ccccc12 |  | 2.95% [at 17.1 µM] (inactive) |
| Nc1cc(Cl)c(NC2=NCCN2)c(Cl)c1 |  | 2.58% (inactive) |
| NC(CS)C(=O)O (configuration not stated) |  | 1.96% (inactive) |
| C#C[C@]1(O)CC[C@H]2[C@@H]3CCc4cc(OC5CCCC5)ccc4[C@H]3CC[C@@]21C |  | -11.3% (inactive) |
| CC(=O)c1ccc2c(c1)N(CCCN1CCC(CCO)CC1)c1ccccc1S2 |  | -13.3% [at 17.1 µM] (inactive) |
| CN=C(NC#N)NCCSCc1csc(N=C(N)N)n1 |  | 0.697% (inactive) |
| NC(=O)C(=O)N/N=C/c1ccc([N+](=O)[O-])o1 |  | -0.651% (inactive) |
| CCCCCCCCCCCCCCCC[N+](C)(C)CCN(Cc1ccc(OC)cc1)c1ncccn1 |  | 0.822% [at 17.1 µM] (inactive) |
| COCc1c(C(C)C)nc(C(C)C)c(/C=C/[C@@H](O)C[C@@H](O)CC(=O)O)c1-c1ccc(F)cc1 | 8.91 µM (active) |  |
| CC1=C(C(=O)OC(C)C)C(c2cccc([N+](=O)[O-])c2)C(C(=O)OC2CN(C(c3ccccc3)c3ccccc3)C2)=C(N)N1 (configuration not stated) |  | 3.55% (inactive) |
| CC(=O)Nc1c(I)cc(I)c(C(=O)O)c1I |  | -0.413% (inactive) |
| CN1CCN(CCCN2c3ccccc3Sc3ccc(S(=O)(=O)N(C)C)cc32)CC1 |  | -15% [at 17.1 µM] (inactive) |
| CN1CCC(=C2c3ccccc3Sc3ccccc32)CC1 |  | -5.41% (inactive) |
| CCOC(=O)/C=C(C)/C=C/C=C(C)/C=C/c1c(C)cc(OC)c(C)c1C |  | -24.4% (inactive) |

Molecular target: Glutaminase kidney isoform, mitochondrial (Homo sapiens) (UniProt O94925)
Experiment: qHTS for Inhibitors of Glutaminase (GLS): LOPAC Validation (AID 624146; active = well fitted inhibition curve with a large enough effect; note: nearly all actives have a fitted effect of over 60% in size;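 for activity change, negative = inhibition: glutamate product detected by oxidase and peroxidase coupled Amplex red fluorescence gain; % is set by controls: 0 for no effect and ±100 for the full control effect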)
Conditions: glutaminase enzyme activity inhibition; series mostly up to 46.1 µM; activity change, negative = inhibition: at the top concentration
Procedure, shortened: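 Enzyme dispensed in phosphate buffer (45 mM, pH 8.2, 0.02% Tween-20), compounds pinned in, then 1 mM L-glutamine solution and the glutamate oxidase–HRP–Amplex Red mix added; fluorescence read immediately and again after 30 min at room temperature.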

Chain of Glutaminase kidney isoform, mitochondrial (Homo sapiens) (O94925 whole entry, looked up, canonical isoform): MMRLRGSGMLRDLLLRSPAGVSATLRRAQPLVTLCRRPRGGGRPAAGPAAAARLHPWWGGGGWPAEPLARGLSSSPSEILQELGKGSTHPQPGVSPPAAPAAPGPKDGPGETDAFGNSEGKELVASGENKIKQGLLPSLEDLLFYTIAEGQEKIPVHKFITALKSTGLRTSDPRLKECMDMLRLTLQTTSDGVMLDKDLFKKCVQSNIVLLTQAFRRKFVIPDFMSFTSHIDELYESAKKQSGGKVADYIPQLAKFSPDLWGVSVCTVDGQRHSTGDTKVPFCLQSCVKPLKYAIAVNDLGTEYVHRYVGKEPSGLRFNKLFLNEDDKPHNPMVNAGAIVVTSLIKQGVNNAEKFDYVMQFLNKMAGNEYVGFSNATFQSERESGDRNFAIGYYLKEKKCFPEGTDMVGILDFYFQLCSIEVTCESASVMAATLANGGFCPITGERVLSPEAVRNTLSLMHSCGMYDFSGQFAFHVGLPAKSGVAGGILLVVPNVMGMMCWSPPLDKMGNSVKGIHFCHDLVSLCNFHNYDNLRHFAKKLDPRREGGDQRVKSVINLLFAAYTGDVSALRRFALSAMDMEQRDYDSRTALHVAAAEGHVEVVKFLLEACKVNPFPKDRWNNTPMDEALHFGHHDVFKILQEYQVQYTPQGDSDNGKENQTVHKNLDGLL

| Compound | activity change, negative = inhibition | Potency |
| --- | --- | --- |
| C1CCc2nnnn2CC1 | 47.3% (inactive) |  |
| COc1cc(NS(C)(=O)=O)ccc1Nc1c2ccccc2nc2ccccc12 |  | 1 µM (active) |
| O=C1CCC(c2ccc(-n3ccnc3)cc2)=NN1 | 99.7% (inactive) |  |
| CNCCC=C1c2ccccc2CCc2ccccc21 | 2.29% (inactive) |  |
| CC1(C)CCC(NC(=O)[C@@H](N)CCC(=O)O)CC1 | -11.5% (inactive) |  |
| N[C@H](CO)C(=O)O | 0.686% (inactive) |  |
| Nc1cc(Cl)c(NC2=NCCN2)c(Cl)c1 | -11.4% (inactive) |  |
